# Screening data from PubChem BioAssay.
# Most compounds without a hit are left out; they make up all but 1.6% or so of the library.
# KCNQ2 enhance: KCNQ2 (rat) channel potentiation; O88943; CHO-K1 KCNQ2, FluxOR thallium flux fluorescence; active compounds read high; B-score at 10 µM; hit rate 0.54% among 310,000; AID 2239;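 active means fluorescence ratio B-score at least 3 SD of library B-scores, with initial fluorescence B-score within 3 of them, cut at about 5.3 in these data; same plate scores as AID 2156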;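 further: B-score of peak minus minimum over baseline fluorescence ratio after K+ and Tl+ stimulus; positive B-score means potentiation of KCNQ2 with more thallium influx and brighter signal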
# Target sequence (O88943 whole entry, looked up): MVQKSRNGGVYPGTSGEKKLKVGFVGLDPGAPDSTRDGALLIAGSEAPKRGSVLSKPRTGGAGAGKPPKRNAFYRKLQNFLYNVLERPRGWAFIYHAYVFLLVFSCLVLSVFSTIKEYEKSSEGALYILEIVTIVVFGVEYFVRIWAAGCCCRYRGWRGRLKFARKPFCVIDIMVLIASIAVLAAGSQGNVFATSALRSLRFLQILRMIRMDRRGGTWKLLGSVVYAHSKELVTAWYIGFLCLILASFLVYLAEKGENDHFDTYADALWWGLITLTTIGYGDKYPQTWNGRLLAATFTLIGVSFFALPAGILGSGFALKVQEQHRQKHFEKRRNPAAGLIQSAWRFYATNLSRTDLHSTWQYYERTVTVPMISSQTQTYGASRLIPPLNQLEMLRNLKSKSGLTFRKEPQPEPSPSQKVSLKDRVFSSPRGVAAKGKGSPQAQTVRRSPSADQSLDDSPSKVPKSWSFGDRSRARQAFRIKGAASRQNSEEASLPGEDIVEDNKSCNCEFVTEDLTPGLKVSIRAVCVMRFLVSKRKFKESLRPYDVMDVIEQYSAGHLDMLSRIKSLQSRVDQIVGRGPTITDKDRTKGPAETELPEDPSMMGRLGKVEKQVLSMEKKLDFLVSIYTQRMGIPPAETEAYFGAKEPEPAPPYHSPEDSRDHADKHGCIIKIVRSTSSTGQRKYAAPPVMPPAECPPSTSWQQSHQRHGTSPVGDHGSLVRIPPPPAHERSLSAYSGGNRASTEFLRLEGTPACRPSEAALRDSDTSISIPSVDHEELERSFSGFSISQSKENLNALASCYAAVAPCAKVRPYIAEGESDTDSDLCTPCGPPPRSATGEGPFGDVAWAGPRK
# KCNQ2 block: KCNQ2 (rat) channel inhibition; CHO-K1 KCNQ2, FluxOR thallium flux, 20 min; active compounds read low; B-score at 10 µM; hit rate 1.1% among 310,000; AID 2156;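 active means fluorescence ratio B-score at most minus 3 library SDs, with starting brightness B-score within 2 library SDs, cut at about -5.5 in these data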
# KCNQ2 block conf: rat KCNQ2 channel inhibition, confirmatory screen; AID 493025; KCNQ2-expressing cells, thallium flux; active compounds read low; activity change, negative = inhibition, % at 10 µM; shares compounds with KCNQ2 block; hit rate 57% among 1,000;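 further: 0% = vehicle wells and values are ratio percent relative to vehicle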
# KCNQ1 spec: human KCNQ1 activity in KCNQ2 inhibitor specificity screen | shares compounds with KCNQ2 block | KCNQ1-expressing cells, FluxOR thallium flux fluorescence; active compounds read low | activity change, negative = inhibition, % at 10 µM | hit rate 15% among 1,000 | AID 493026;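 active means activity change at least 3 SD of negative controls below their mean in both duplicate wells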;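 further: CHO cells stably transfected with KCNQ1 and depolarized by potassium stimulus; peak minus minimum fluorescence over baseline after thallium addition; 0% = vehicle negative control and -100% = blank without thallium stimulus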
# CHO Tl ctr: counter-screen for KCNQ2 inhibitors: effect in parental CHO cells | shares compounds with KCNQ2 block | thallium flux counter-screen; active compounds read low | activity change, % at 10 µM | hit rate 14% among 1,000 | AID 493029;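 further: 0% = vehicle negative controls with stimulus buffer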
# KCNQ2 patch conf: rat KCNQ2 inhibition confirmed by electrophysiology | shares compounds with KCNQ2 block | KCNQ2-expressing cells, automated patch clamp current | calls only at 10 µM | hit rate 49% among 550 | AID 588531
# An asterisk follows results filed as active; i = inactive; . = not tested or not shown; + = active, no number. Unless noted, how the calls were made is not given here.
SMILES,KCNQ2 enhance,KCNQ2 block,KCNQ2 block conf,KCNQ1 spec,CHO Tl ctr,others
Cc1cccnc1NC(=O)c1nn(C)c2c1CS(=O)(=O)c1ccccc1-2,0.02,i,.,.,.,
CCOc1ccc(S(=O)(=O)NNS(=O)(=O)c2ccc(C)cc2C)cc1,.,i,.,.,.,
CNC(=O)c1ccc(-c2sc3nc(N4CCOCC4)c4c(c3c2N)CCCC4)o1,-9.5,-9.5*,-22%*,i,i,KCNQ2 patch conf=i
CC(C)N(C(=O)CSc1nc2ccccc2n1Cc1ccccc1)C(C)C,.,i,.,.,.,
N#CCSc1nc2c(c(=O)n1Cc1ccco1)C1(CCCC1)Cc1ccccc1-2,.,i,.,.,.,
CCN(Cc1nc(-c2ccc(OC)cc2)no1)C(=O)c1ccoc1C,0.17,i,.,.,.,
CCc1nc2ccc(F)cc2c(C(=O)NC2CCCCC2C)c1C (stereo not given),-7.1,-7.1*,-26%*,i,i,KCNQ2 patch conf=+
Cc1ccc(S(=O)(=O)Nc2ccc(N=Nc3ccc(O)cc3)cc2)cc1,-8.7,-8.7*,i,i,i,
O=C1c2ccccc2C(O)(c2ccccc2)N1CCc1ccccc1 (stereo not given),-8.4,-8.4*,-24%*,i,i,KCNQ2 patch conf=+
Oc1ccc2ccccc2c1CNc1ccc(Br)cc1,.,i,.,.,.,
Cc1nn(-c2ccccc2)c(C)c1C(=O)NCc1ccccc1F,.,i,.,.,.,
Cc1nc2ccccc2nc1N1CCC(C)CC1,0.87,i,.,.,.,
CCCN(CCC)CCNC(=O)c1cc2c(-c3ccc(Cl)cc3)nn(C)c2s1,-7.3,-7.3*,-34%*,i,i,KCNQ2 patch conf=i
COc1ccc(C(=O)N2CCN(S(=O)(=O)c3ccc(F)cc3)CC2)cc1OC,.,i,.,.,.,
COc1cccc(C(C(=O)NC2CCCC2)N(C(=O)c2ccco2)c2ccccc2)c1OC (stereo not given),0.03,i,.,.,.,
CCSc1nnc(-c2cccc(S(=O)(=O)N(CC)CC)c2)n1Cc1ccccc1,-10,-10*,i,i,i,
CCOC(=O)c1cnc2c(OC)cccc2c1N1CCN(c2ccccc2OC)CC1,-12,-12*,-30%*,i,i,KCNQ2 patch conf=i
CS(=O)(=O)N(CC(=O)Nc1cccc([N+](=O)[O-])c1)c1ccccc1,1.1,i,.,.,.,
Cc1cc(Cl)ccc1OC(C)C(=O)Nc1ccc(C(=O)Nc2ccccc2C(=O)O)cc1 (stereo not given),.,i,.,.,.,
O=[N+]([O-])c1cccc(/C=N/Nc2nc(N3CCCCC3)nc(N3CCCCC3)n2)c1,-7.7,-7.7*,-34%*,i,i,KCNQ2 patch conf=i
CC(C)(C)n1nnnc1C(c1ccc(C(F)(F)F)cc1)N(Cc1ccccc1)Cc1ccco1 (stereo not given),-11,-11*,-57%*,-58%*,-54%*,
COc1cccc(-c2cc(C(=O)Nc3cccnc3)c3ccccc3n2)c1,.,i,.,.,.,
CN(C)CCOc1ccc(C(C)(C)c2ccccc2)cc1,.,i,.,.,.,
O=[N+]([O-])c1ccccc1SN(Cc1ccccc1)c1ccccn1,0.73,i,.,.,.,
O=C(CSc1nnc2c(n1)[nH]c1ccccc12)Nc1nncs1,0.42,i,.,.,.,
SMILES,KCNQ2 enhance,KCNQ2 block,KCNQ2 block conf,KCNQ1 spec,CHO Tl ctr,others
COc1ccc2oc(C(=O)OCC(=O)N(Cc3ccccc3)C(C)(C)C)c(C)c2c1,-9.4,-9.4*,i,i,i,
COc1ccc(Cl)cc1NC(=O)CN1C(=O)NC2(CCCC2)C1=O,2.1,i,.,.,.,
COC(=O)c1ccc(NC(=O)CSc2nnc(-c3cccnc3)o2)cc1,.,i,.,.,.,
COc1ccccc1N1CCN(c2ccc3cc(S(=O)(=O)N4CCCCC4)ccc3n2)CC1,-5.6,-5.6*,.,.,.,
CCOc1ccc(NCc2nnc(SCC(=O)Nc3nc(-c4ccccc4)cs3)n2-c2ccccc2)cc1,0.63,i,.,.,.,
COc1ccc(-c2cc3nc(-c4ccccc4)cc(N4CCC5(CC4)OCCO5)n3n2)cc1,-6.5,-6.5*,.,.,.,
Cc1ccnc(SCC(=O)c2cc3ccccc3o2)n1,.,i,.,.,.,
CCC(C)Sc1cc(-c2nc3ccccn3c2NC2CCCCC2)ccc1OC (stereo not given),0.01,i,.,.,.,
CN(C[C@H](Cc1ccccc1)N(C[C@@H](CC1CCCCC1)N(CCc1ccccc1)N=O)N=O)N=O,.,i,.,.,.,
COc1ccc2ccccc2c1CNC(C)c1ccccc1 (stereo not given),1.4,i,.,.,.,
CCn1c(N2CCN(C(=O)C34CC5CC(CC(C5)C3)C4)CC2)nc2ccccc21,-8.6,-8.6*,-40%*,-37%*,-36%*,KCNQ2 patch conf=+
COC(=O)/C(=C\C(=O)c1ccccc1)Nc1cccc(C(F)(F)F)c1,-7.8,-7.8*,i,i,i,
COc1ccc(C(=O)NNC(=O)CSc2nnc(C3CC3)n2C)cc1,.,i,.,.,.,
CC1=C(C(=O)Nc2ccccc2)C(c2ccco2)C(C#N)=C(SCC(=O)OC(C)C)N1 (stereo not given),0.08,i,.,.,.,
Cc1cccc(C)c1OCc1cc(C(=O)N(C)CCc2ccccn2)no1,.,i,.,.,.,
COCCCn1c2nc3ccccc3nc2c2c(=O)n(CC3CCCO3)cnc21 (stereo not given),0.02,i,.,.,.,
Cc1ccccc1C(=O)N(C)Cc1ccccc1,.,i,.,.,.,
Cc1ccc(Cl)cc1NC(=O)COC(=O)CC1CC2CCC1C2 (stereo not given),.,i,.,.,.,
CC(C)NC(C(=O)Nc1cc(Cl)cc(Cl)c1)c1ccccc1 (stereo not given),-8.1,-8.1*,-36%*,i,i,KCNQ2 patch conf=i
CCCCN(c1nc2ccccc2nc1Cl)S(=O)(=O)c1ccc(C)cc1,.,i,.,.,.,
O=C(CCCCl)NC(=S)Nc1cc(C(F)(F)F)ccc1N1CCOCC1,0.03,i,.,.,.,
CCN(c1ccc(NC(=O)COC(=O)CCC(=O)c2ccc(F)cc2)cc1)C(C)C,.,i,.,.,.,
O=C(Nc1ccccc1N1CCCCC1)c1cc(S(=O)(=O)N2CCOCC2)ccc1Cl,-9,-9*,-28%*,i,i,KCNQ2 patch conf=+
NS(=O)(=O)c1ccc(CCNS(=O)(=O)Cc2ccc(Cl)cc2)cc1,0.15,i,.,.,.,
CC(C)COP(=O)(OCC(C)C)C(O)c1ccc(N(C)C)cc1 (stereo not given),1.7,i,.,.,.,
SMILES,KCNQ2 enhance,KCNQ2 block,KCNQ2 block conf,KCNQ1 spec,CHO Tl ctr,others
Cc1nn(C)c(C(=O)Sc2ccccc2)c1[N+](=O)[O-],-7.9,-7.9*,-33%*,i,i,KCNQ2 patch conf=i
COC(=O)C(NC(=O)c1ccccc1)(Nc1nc(C)cs1)C(F)(F)F (stereo not given),-8.5,-8.5*,i,i,i,
COc1ccc(CNc2ncc(-c3cccc([N+](=O)[O-])c3)n2C)c(OC)c1OC,1.4,i,.,.,.,
Oc1ccccc1N=Nc1nc(-c2ccccc2)c(-c2ccccc2)[nH]1,-6.6,-6.6*,i,i,i,
O=C(CN1CCCc2ccccc21)NCCc1ccc(Cl)cc1,-11,-11*,-34%*,i,i,KCNQ2 patch conf=+
Cc1cc(N2C(=O)Cc3ccccc3C2=O)ccc1C(C)C,.,i,.,.,.,
CCOc1cccc2cc(C(=O)NCc3ccc(Cl)cc3)c(=N)oc12,.,i,.,.,.,
Cc1ccc2nc(-c3ccc(N4C(=N)SC5CS(=O)(=O)CC54)cc3)sc2c1 (stereo not given),.,i,.,.,.,
